This is a sample that favours compounds with a hit; in the whole collection about 7.5% have one here.
TSHR antag: Antagonists of the Thyroid Stimulating Hormone Receptor: HTS campaign; Thyrotropin receptor (Homo sapiens), P16473; TSHR-expressing cells, TSH-stimulated cAMP HTRF, 2 h; stronger effect = lower value; activity change, negative = inhibition, % at 11.5 µM; 330,000 compounds, 0.2% hits;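 active means activity change below a set negative limit, meaning inhibition stronger than a set level, cut at about -70% in these data; inconclusive means activity change between two set negative limits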
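Inhibition of cAMP made by TSHR-expressing cells under TSH stimulation (4nM final, EC80; 2 h, 37 deg C) is quantified with a one-step lysis HTRF kit, anti-cAMP cryptate versus cAMP-d2.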
B2AR arrestin: qHTS assay of beta-arrestin-biased ligands of beta2-adrenergic receptor. Beta-2 adrenergic receptor (Homo sapiens), P07550. beta-arrestin recruitment to beta2AR, cell-based reporter. Potency, µM (titrated, usually from 46.1 µM), without a hit: top-dose activation, most hits filed as activators. 330,000 compounds, 0.02% hits;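 further: potency means the concentration at half of the fitted maximal effect; 0% = DMSO controls and full agonism = EC100 isoproterenol or metaproterenol; nearly all actives have a fitted effect of over 65% in size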
Target sequence (P07550 whole entry, looked up): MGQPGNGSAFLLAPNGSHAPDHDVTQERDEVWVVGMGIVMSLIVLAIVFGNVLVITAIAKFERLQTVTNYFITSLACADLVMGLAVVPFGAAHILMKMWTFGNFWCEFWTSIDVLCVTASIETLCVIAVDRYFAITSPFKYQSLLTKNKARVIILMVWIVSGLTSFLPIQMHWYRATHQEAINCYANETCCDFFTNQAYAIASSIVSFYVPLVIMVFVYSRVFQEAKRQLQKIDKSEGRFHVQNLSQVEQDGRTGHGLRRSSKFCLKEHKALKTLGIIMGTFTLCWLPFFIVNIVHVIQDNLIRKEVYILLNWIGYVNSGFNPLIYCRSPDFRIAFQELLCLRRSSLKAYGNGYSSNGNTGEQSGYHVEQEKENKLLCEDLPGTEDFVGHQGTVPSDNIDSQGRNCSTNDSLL
RORgamma inh: qHTS for inhibitors of ROR gamma transcriptional activity | Nuclear receptor ROR-gamma (Mus musculus), P51450 | Drosophila S2 Gal4-RORgamma UAS-luciferase reporter, 20 h | Potency, µM (highest dose often 53.6 µM), without a hit: top-dose activity change, negative = inhibition, most hits filed as inhibitors | 310,000 compounds, 5.4% hits; further: potency means the concentration at half of the fitted maximal effect; nearly all actives have a fitted effect of over 60% in size
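Schneider cells (Drosophila), stable Gal4 DBD–ROR gamma + UAS-luc; 1 hr cmpd preincubation; Cu2+ induction 700 uM final; 20 hr ambient; luminescence.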
ELG1 DNA repair: qHTS screen for small molecules that inhibit ELG1-dependent DNA repair in human embryonic kidney (HEK293T) cells expressing luciferase-tagged ELG1 | HEK293T ELG1-luciferase reporter, luminescence, 16 h; DNA damage induced by 5-fluorouridine | Potency, µM (series often up to 46.1 µM), inactives show at the top dose activity change, negative = inhibition, actives largely listed as inhibitors | 330,000 compounds, 2.3% hits | AID 504467, 2011; further: potency means the concentration at half of the fitted maximal effect; nearly all actives have a fitted effect of over 55% in size
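Luminescence from the luciferase reporter, measured 30 min after ONE-Glo reagent at room temperature, was the read-out. Beforehand, 2,000 cells per well were exposed for 16 hr at 37 °C to 5-fluorouridine together with compound or vehicle.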
VP16 counter: VP16 counterscreen qHTS for inhibitors of ROR gamma transcriptional activity | Drosophila S2 Gal4-VP16 UAS-luciferase, luminescence, 20 h | Potency, µM (highest dose often 53.6 µM), for inactives: at the highest dose activity, negative = inhibition, usual class: inhibitors | 310,000 compounds, 3.5% hits | AID 2546, 2010;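 further: Gal4-VP16 expression switched on by copper sulfate through the metallothionein promoter; potency means the concentration at half of the fitted maximal effect; nearly all actives have a fitted effect of over 50% in size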
Starred values were filed as active, the others as inactive; ? = inconclusive; / = no result given; ! = not active in a repeat; [ ] = dose if it differs, or a comment. Unless noted, the call rests on the fitted dose curve; in most records, active means well fitted curve in the direction sought with a large enough effect; inconclusive means small, poorly fitted or top-dose-only effect, or another doubt; inactive means no such curve, though single readings can be large; an effect the other way counts as inactive or inconclusive. Unless noted, on the % scale 0 is the no-effect control and ±100 the full control effect.

SMILES	TSHR antag	B2AR arrestin	RORgamma inh	ELG1 DNA repair	VP16 counter
Cc1ccc([N+](=O)[O-])c(C(=O)N/N=C/c2cccs2)c1	4	11%	1.4µM*	-18%	1.3µM*
O=C(NN=C1CCCC1)c1cc(-c2ccc(F)cc2)nc2ccccc12	2	0%	?	?	1%
N=C1C(c2ccccc2)=C(O)CN1c1cccc(S(=O)(=O)N2CCCCC2)c1	-4	-1%	7%	13%	-1%
CC1(C)CC(=O)c2c(oc3cc(O)c(O)cc23)C1	2	0%	-26%	-22%	-5%
Cc1ccc(NC(=S)NCc2ccc3[nH]c4c(c3c2)CCCC4)cc1	38	3%	7.9µM*	?	2.8µM*
Oc1ccc(Br)cc1/C=N/Nc1nc(N2CCCCC2)nc(N2CCOCC2)n1	9	0%	-13%	?	-1%
Cc1c2oc3c(C)ccc(C(=O)N[C@@H]4C(=O)N[C@H](C(C)C)C(=O)N5CCC[C@H]5C(=O)N(C)CC(=O)N(C)[C@@H](C(C)C)C(=O)O[C@@H]4C)c3nc-2c(C(=O)N[C@@H]2C(=O)N[C@H](C(C)C)C(=O)N3CCC[C@H]3C(=O)N(C)CC(=O)N(C)[C@@H](C(C)C)C(=O)O[C@@H]2C)c(N)c1=O	/	/	0.022µM*	/	20µM*!
Cc1ccnc(NS(=O)(=O)c2ccc3ccccc3c2)n1	-3	1%	15%[1.91 µM]	1%	-3%
Cc1noc(C)c1-c1ccc2ncnc(NCc3cccs3)c2c1	/	/	-19%	/	-8%
Cc1cccc(Nc2nnc(SCC(=O)Nc3ccccc3[N+](=O)[O-])s2)c1C	?	-2%	18µM*	?	-15%
COc1cc(OC)cc(C(=O)NNC(=O)c2cc(S(=O)(=O)N3CCOCC3)ccc2F)c1	-8	0%	/	-1%	/
COc1ccc2nc(NC(=O)c3ccccc3O)sc2c1	-34	-1%	7.1µM*	?	?
Cc1ccc(O)c(NC(=S)NC(=O)/C=C/c2ccco2)c1	-3	0%	7.9µM*	?	?
COc1ccc(-c2c(-c3ccc(OC)c(C)c3O)n[nH]c2C)cc1	15	6%	11µM*	-25%	11µM*
CCOc1ccc2nc(N/C(N)=N/S(C)(=O)=O)nc(C)c2c1	9	0%	4%	?	6%
O=C(COC(=O)c1ccc(Cl)nc1)Nc1cc(S(=O)(=O)N2CCOCC2)ccc1Cl	-3	8%	/	8%	/
C=CC[C@@H](Cc1ccc(F)cc1)C(=O)OC[C@H]1CCCN1C(=O)[C@H](CC=C)CC(=O)N[C@H](CO)Cc1ccccc1	42	0%	/	23µM*	/
COc1ccc(-n2nc(C(=O)NCC(=O)NCCc3ccc(OC)c(OC)c3)c3ccccc3c2=O)cc1	1	0%	34%	16µM*	-19%
CCN(CC)C(=O)c1sc2nc(-c3cccs3)cc(-c3cccs3)c2c1N	0	-1%	-40%	-3%	-1%
CCOc1ccccc1N(C)C(=O)c1cn(C)c(=O)c2ccccc12	6	0%	1%	23%	3%
CCCn1c(CNC(=O)c2cccs2)nc2ccccc21	-5	0%	?	-8%	-2%
O=C(Nc1nnc(-c2ccc3c(c2)CCCC3)o1)c1c(F)cccc1F	-7	0%	0.5µM*	?	4.5µM*
CCOc1ccc(NS(=O)(=O)c2ccc(C(=O)N(C)Cc3cccc(OC)c3OC)cc2)cc1	-11	0%	?	16µM*	?
CC(NS(=O)(=O)c1ccc(OCC(=O)N2CCOCC2)cc1)c1ccccc1 (centres undefined)	-15	-1%	13%	1%	2%
COc1cccc(OC)c1C1=Nn2c(nnc2-c2ccccc2O)SC1	/	/	?	/	2%
SMILES	TSHR antag	B2AR arrestin	RORgamma inh	ELG1 DNA repair	VP16 counter
COc1ccc(Cl)cc1NC(=O)c1ccco1	-9	0%	-4%	5%	0%
COc1cc([N+](=O)[O-])c(OC)cc1SCc1n[nH]c(=S)n1-c1ccc(C)cc1	-12	-1%	2.2µM*	-18%	-11%
c1ccc(Nc2nc(-c3ccc4c(c3)OCO4)nc3ccccc23)cc1	/	/	24%	/	4%
Cc1ccc(NCc2n[nH]c(=S)n2-c2ccccc2)cc1	2	0%	8.9µM*	-1%	-5%
Cc1cccc(/C(N)=N/OC(=O)c2ccoc2C)c1	2	0%	?	?	?
CN(Cc1ccccc1)C(=O)CSc1nc2cc(C(=O)N3CCC(C(N)=O)CC3)ccc2c(=O)n1-c1ccccc1	7	0%	-11%	7%	4%
Cc1cc(C)c(CN2CCN(C(=O)Cn3ccc(N)nc3=O)CC2)c(C)c1	-19	0%	/	12%	/
Cc1cccc(C)c1NC(=S)NC1CCCCC1	-1	0%	6.3µM*	-3%	4.5µM*
CC(C)C[C@H](NC(=O)[C@H](CC(C)C)NC(=O)[C@@H](Cc1c[nH]c2ccccc12)NC(=O)[C@H](Cc1ccccc1)NC(=O)[C@@H](Cc1c[nH]c2ccccc12)NC(=O)[C@H](CCC(N)=O)NC(=O)[C@H](CCC(N)=O)NC(=O)[C@@H]1CCCN1C(=O)[C@H](CCCCN)NC(=O)[C@@H]1CCCN1C(=O)[C@H](N)CCCN=C(N)N)C(N)=O	/	/	2%	/	-12%
Cc1nc2nc(CSc3ccc(Cl)cc3)cc(=O)n2[nH]1	-9	0%	-22%	15%	0%
Cc1ccc(C(=O)NC(C#N)=C(Cl)Cl)cc1	12	0%	8.9µM*	?	10µM*
Cc1cc(-c2ccccc2)n(-c2cc(N/N=C/c3ccccc3O)ncn2)n1	5	-1%	11µM*	?	5.6µM*
CC(C)(C)NC[C@@H](O)COc1ccccc1C1CCCC1	/	/	13%[2.98 µM]	/	-4%[17 µM]
COc1cc(OC)cc(C(=O)Nc2cccc3cccnc23)c1	-5	0%	8%	-22%	1%
O=C(/C=C/c1ccc([N+](=O)[O-])cc1)c1cccnc1	8	0%	?	?	22µM*
Cc1cc(C)n(CC(=O)N/N=C/c2ccc([N+](=O)[O-])s2)n1	1	0%	-11%	15µM*	8%
O=C1N[C@@H](Cc2c[nH]c3ccccc23)COC(=O)[C@H](Cc2ccc(F)cc2)C/C=C\C[C@@H]1CC(=O)N(CCO)Cc1ccccc1	-3	0%	/	23µM*	/
O=c1c(-c2ccc(F)cc2)nc2cnc(N3CCOCC3)nc2n1C1CC1	/	/	-12%	/	-4%
CC1CCN(c2[nH]c(=S)c(C#N)c3c2CCCC3)CC1	12	0%	7.1µM*	-20%	?
C/C(=N\NC(=S)NCc1ccccc1)c1ccc2ccccc2c1	-1	0%	2.5µM*	3%	4.5µM*
Cc1ccc(NC(=O)c2c(C(F)(F)F)nn(C)c2SCc2cccc(C(F)(F)F)c2)cc1C	-18	-1%	-37%	?	?

From PubChem
